Inconclusive results are not listed. Active and inactive are the calls of the source. Calls follow the shape of the dose curve; as a rule, active = well fitted curve in the direction sought with a large enough effect; inconclusive = small, poorly fitted or top-dose-only effect, or another doubt; inactive = no such curve, though single readings can be large; an effect the other way counts as inactive or inconclusive.
What was measured:
[1] = qHTS of pediatric cancer cell lines to identify multiple opportunities for drug repurposing: Primary screen for NB-EBc1 cells (AID 1347095)
Summary of the method: (§1)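 Luminescence from CellTiter-Glo served as readout of metabolically active cells after 48 h compound exposure. Titrations: MIPE 11-point, from 0.78 nM; NPC 8-point, from 0.59 nM (final). Concentration-response curves came straight from the primary screen.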

[2] = qHTS of pediatric cancer cell lines to identify multiple opportunities for drug repurposing: Primary screen for Saos-2 cells (AID 1347097); also: nearly all actives have a fitted effect of over 40% in size
Summary of the method: as §1

[3] = qHTS of pediatric cancer cell lines to identify multiple opportunities for drug repurposing: Primary screen for SK-N-SH cells (AID 1347098); also: nearly all actives have a fitted effect of over 65% in size
Summary of the method: (§2)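 Cells (500-1,000/well) rested 5 h, then received compounds for 48 h; metabolically active cells were measured by CellTiter-Glo luminescence. Final concentrations spanned up to 46 µM (MIPE, 11-point) or 0.59 nM-46 µM (NPC, 8-point) in primary screens, 11-point in follow-ups.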

[4] = qHTS of pediatric cancer cell lines to identify multiple opportunities for drug repurposing: Primary screen for LAN-5 cells (AID 1347100)
Summary of the method: (§3)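 Viability after 48 h compound treatment at 37C, 500-1,000 cells/well, read as ATP luminescence with CellTiter-Glo. Primary screens used 11-point (MIPE, 0.78 nM-46 µM) or 8-point (NPC, 0.59 nM-46 µM) final concentrations; follow-up screens used 11-point dilutions.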

[5] = qHTS of pediatric cancer cell lines to identify multiple opportunities for drug repurposing: Primary screen for BT-12 cells (AID 1347101); also: nearly all actives have a fitted effect of over 25% in size
Summary of the method: as §2

[6] = qHTS of pediatric cancer cell lines to identify multiple opportunities for drug repurposing: Primary screen for Rh18 cells (AID 1347102); also: nearly all actives have a fitted effect of over 65% in size
Summary of the method: as §3

[7] = qHTS of pediatric cancer cell lines to identify multiple opportunities for drug repurposing: Primary screen for OHS-50 cells (AID 1347103); also: nearly all actives have a fitted effect of over 40% in size
Summary of the method: as §2

[8] = qHTS of pediatric cancer cell lines to identify multiple opportunities for drug repurposing: Primary screen for RD cells (AID 1347104); also: nearly all actives have a fitted effect of over 55% in size
Summary of the method: as §1

[9] = qHTS of pediatric cancer cell lines to identify multiple opportunities for drug repurposing: Primary screen for NB1643 cells (AID 1347099); also: nearly all actives have a fitted effect of over 50% in size
Summary of the method: as §1

Measured: Potency
Potency is read from the fitted curve at half-maximal effect.

C=C1C(=O)O[C@H]2[C@@H]1CCC(C)=CCC[C@@]1(C)O[C@@H]21
active: [1] 5.26 µM | [2] 3.32 µM | [3] 24.1 µM | [4] 7.43 µM | [5] 21.7 µM | [6] 23.5 µM | [7] 4.85 µM | [8] 18.7 µM

Cc1ccc2nc(NCCN)c3ncc(C)n3c2c1
active: [1] 7.43 µM | [2] 14.8 µM | [3] 6.81 µM | [9] 5.9 µM | [5] 34.3 µM | [7] 24.3 µM | [8] 13.2 µM

Cn1c(Nc2ccc(C(F)(F)F)cc2)nc2cc(Oc3ccnc(-c4ncc(C(F)(F)F)[nH]4)c3)ccc21
active: [1] 14.8 µM | [2] 2.96 µM | [3] 7.64 µM | [9] 11.8 µM | [4] 10.5 µM | [5] 8.63 µM | [8] 4.18 µM

CC(C)[C@H](CO)Nc1nc(Nc2cccc(Cl)c2)c2ncn(C(C)C)c2n1
active: [1] 18.7 µM | [2] 9.35 µM | [3] 21.5 µM | [9] 2.96 µM | [4] 11.8 µM | [5] 21.7 µM | [7] 13.7 µM | [8] 18.7 µM

COc1ccc(C[C@@H](C)[C@@H](C)Cc2ccc(OC)c(OC)c2)cc1OC
active: [1] 0.118 µM | [2] 1.05 µM | [4] 0.187 µM | [5] 0.863 µM | [7] 0.685 µM
inactive: [3] | [6]

CC(C)N(CC[C@H](c1ccccc1)c1cc(CO)ccc1O)C(C)C
not listed: [3] | [7]
inactive: all other assays above

O=C(Nc1cc2cc[nH]c2cn1)c1ccccc1
active: [1] 13.2 µM | [2] 11.8 µM | [3] 19.2 µM | [4] 14.8 µM | [5] 6.85 µM | [6] 11.8 µM | [7] 10.9 µM | [8] 14.8 µM

CC(C)c1cc(C(C)C)c(CC(=O)NS(=O)(=O)Oc2c(C(C)C)cccc2C(C)C)c(C(C)C)c1
active: [1] 14.8 µM | [2] 18.7 µM | [9] 16.6 µM | [7] 27.3 µM
inactive: [3] | [6]

CCNC(=O)Nc1ccc(-c2nc3c(c(N4CCOC[C@H]4C)n2)CCN(C2COC2)C3)cc1
active: [1] 1.18 µM | [2] 4.69 µM | [3] 17.1 µM | [7] 0.485 µM | [8] 1.05 µM

C#C[C@]1(O)CC[C@@H]2[C@@H]3CCc4cc(O)ccc4[C@H]3CC[C@@]21C
active: [1] 13.2 µM | [2] 18.7 µM | [3] 24.1 µM | [9] 20.9 µM | [7] 30.6 µM | [8] 18.7 µM

CCN(CC)CCNC(=O)c1c(C)[nH]c(C=C2C(=O)Nc3ccc(F)cc32)c1C
active: [1] 7.62 µM | [2] 4.29 µM | [3] 22.1 µM | [4] 4.29 µM | [5] 44.4 µM | [6] 17.1 µM | [7] 1.4 µM | [8] 9.59 µM

COc1cc(OC)cc(-c2ccc3ncc4ccc(=O)n(-c5ccc(N6CCNCC6)c(C(F)(F)F)c5)c4c3c2)c1
active: [1] 3.72 µM | [2] 13.2 µM | [3] 7.64 µM | [4] 2.64 µM | [5] 19.3 µM | [6] 14.8 µM | [7] 4.32 µM | [8] 8.33 µM

CN(CC(=O)N(Cc1ccc(C2CCCCC2)cc1)c1ccc(C(=O)O)c(O)c1)S(=O)(=O)c1c(F)c(F)c(F)c(F)c1F
active: [1] 26.4 µM | [2] 16.6 µM | [3] 21.5 µM | [9] 20.9 µM | [4] 23.5 µM | [7] 21.7 µM | [8] 37.2 µM

CCc1cnn2c(NCc3ccc[n+]([O-])c3)cc(N3CCCC[C@@H]3CCO)nc12
active: [1] 0.0187 µM | [2] 0.0235 µM | [3] 0.0383 µM | [5] 0.0432 µM | [7] 0.0343 µM | [8] 0.0332 µM

CN1CCCN(C(=O)c2cccc(-c3ccc(C=C4C(=O)Nc5ccc(Cl)cc54)o3)c2)CC1
active: [1] 3.32 µM | [2] 23.5 µM | [9] 5.9 µM | [4] 2.09 µM | [5] 24.3 µM | [6] 7.43 µM | [7] 13.7 µM | [8] 33.2 µM

Cn1cc(-c2cnn3c(N)c(Br)c([C@H]4CCCNC4)nc23)cn1
active: [1] 0.264 µM | [2] 1.48 µM | [3] 17.1 µM | [9] 1.32 µM | [4] 0.743 µM | [7] 0.385 µM | [8] 1.05 µM

C=CC(=O)N1CCc2ccc(-n3c(=O)ccc4cnc5ccc(-c6cnn(C)c6)cc5c43)cc21
active: [1] 3.72 µM | [2] 2.96 µM | [9] 2.35 µM | [4] 2.35 µM | [5] 6.11 µM | [6] 8.33 µM | [7] 8.63 µM | [8] 4.69 µM

COc1ccc(S(=O)(=O)Nc2cccnc2Nc2ccc(O)cc2)cc1
active: [1] 0.0166 µM | [2] 0.235 µM | [4] 0.0469 µM | [5] 0.432 µM | [7] 0.306 µM
inactive: [9] | [6]

CCCNS(=O)(=O)Nc1ncnc(OCCOc2ncc(Br)cn2)c1-c1ccc(Br)cc1
not listed: [5] | [9]
inactive: all other assays above

COC[C@H](NC(=O)c1cnc(C)s1)C(=O)N[C@@H](COC)C(=O)N[C@@H](Cc1ccccc1)C(=O)[C@@]1(C)CO1
active: [1] 0.0833 µM | [2] 0.662 µM | [3] 0.541 µM | [4] 0.132 µM | [5] 0.432 µM | [6] 0.187 µM | [7] 0.193 µM | [8] 0.166 µM

C[C@H](O)[C@@H]1C(=O)N2C(C(=O)O)=C(S[C@@H]3CN[C@H](CNS(N)(=O)=O)C3)[C@@H](C)[C@@H]12
not listed: [3]
inactive: all other assays above

O=C(O)c1ccc(Nc2ncc3c(n2)-c2ccc(Cl)cc2C(c2c(F)cccc2F)=NC3)cc1
inactive: [5]
active: [1] 0.0662 µM | [4] 0.0296 µM | [8] 29.6 µM

CC(=O)ON=C1C(c2c(O)[nH]c3cc(Br)ccc23)=Nc2ccccc21
active: [1] 5.26 µM | [2] 11.8 µM | [9] 16.6 µM | [5] 19.3 µM | [8] 6.62 µM

Nc1ncn([C@@H]2O[C@H](CO)[C@@H](O)[C@@H]2O)c(=O)n1
active: [1] 16.6 µM | [9] 4.69 µM | [4] 5.26 µM | [5] 5.44 µM | [7] 15.3 µM | [8] 5.9 µM

CCOc1cc2ncc(C#N)c(Nc3ccc(OCc4ccccn4)c(Cl)c3)c2cc1NC(=O)C=CCN(C)C
active: [1] 0.332 µM | [2] 1.18 µM | [9] 0.59 µM | [4] 1.48 µM | [5] 1.93 µM | [7] 0.863 µM | [8] 0.418 µM

N#Cc1c(NC(=O)c2cccc3ccccc23)sc2c1CCCC2
active: [1] 0.332 µM | [2] 0.132 µM | [4] 0.148 µM | [5] 1.09 µM | [7] 0.485 µM

COc1cc(C(C)C)c(Oc2cnc(NC(CO)CO)nc2N)cc1I
inactive: [4]
active: [1] 26.4 µM | [9] 2.96 µM

Reference: PubChem BioAssay (NCATS)
